Screening data as filed in PubChem.
Pf Dd2 growth – qHTS Primary assay for Inhibitors of Plasmodium falciparum Dd2 growth in vitro. Potency, µM (highest dose often 28.9 µM), for the others: top-dose activity, negative = inhibition, actives largely listed as inhibitors. 4.3% of 120,000 active. P. falciparum Dd2 growth, SYBR Green, 72 h; active = well fitted inhibition curve with a large enough effect;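 also: plate controls were DMSO vehicle for no effect and reference drug for full effect; nearly all actives have a fitted effect of over 65% in size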
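Readout: SYBR Green fluorescence, 485 nm excitation, 535 nm emission, after ~16 h lysis at 37C. Before that, Dd2-infected red cells (2.5% hematocrit) grew 72 h with compound, 29 uM top final concentration.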
* hit, by the source's call; i = inactive; ! = a repeat was not active; [ ] = dose if it differs, or a comment. Shown is part of a subset that was picked to be rich in hits. Potency is read from the fitted curve at half-maximal effect.

SMILES | Pf Dd2 growth
Cc1ccc(CNC(=O)CSc2ccc(-c3sc(-c4ccccc4)nc3C)nn2)cc1 | -4%
CCN(CC)c1cc(CCC(=O)N2CCN(c3ccc(Cl)cc3)CC2)ccn1 | 8.9µM*
Cc1ccc(-c2nc3c(c(SCC(=O)Nc4ccccc4Cl)n2)Cc2c(CO)cnc(C)c2O3)cc1 | 19%
COc1cccc(CNC(=O)Cn2c(N3CCc4ccccc4C3)nc(C)cc2=O)c1 | -20%
O=C(c1ccc(Cl)nc1)N1CCC2(C1)C(=O)N(CCc1ccccc1)c1ccccc12 (configuration not stated) | 13µM*!
O=C(O)c1ccnc(-c2ccnc(-c3ncccn3)n2)c1 | 1%
CS(=O)(=O)N1CCCN(C(=O)c2ccncc2)CCNC(=O)CC1c1ccccc1 (configuration not stated) | -16%
COc1ccccc1-c1ccc2ncc(Nc3ccc4c(c3)OCO4)n2n1 | -5%[44.1 µM]
COCc1cc(=O)n(CC(=O)NCc2ccc(OC)cc2)c(N2CCOCC2)n1 | i
Cc1cc(C)cc(CSCC(=O)N[C@H]2CCOC[C@H]2C2CCOCC2)c1 | -12%
CNC(=O)CCn1ncc2cc(OC3CCc4cccc(-c5ccnc(OC)c5)c43)ccc21 (configuration not stated) | -7%
CC(=O)Nc1cccc(C(=O)N2CCC(n3cc(-c4nc(C)no4)nn3)CC2)c1 | -1%
CCC(C)NC(=O)CC1Sc2ncccc2N(C)C1=O (configuration not stated) | -3%
CCOC(=O)c1cnc2c(C)cccc2c1NCCc1ccc(OC)c(OC)c1 | i
CC(=O)N1C[C@@H]2CCCN3CCC[C@@H]([C@H]23)[C@H]1CCCC(=O)N1CCN(C)CC1 | -25%
Cc1cn2nc(C(=O)NCc3ccc(C(C)C)cc3)cc2c(N2CCCC2)n1 | i
Cc1noc(C)c1-c1cc2cc(C(C)C)oc2c(NC2CCN(C)CC2)n1 | 10µM*
COC(=O)C1=C(C)N=C2SC=C(CC(=O)Nc3ccc(F)cc3)N2C1c1ccc(OC)cc1OC (configuration not stated) | -2%
O=C(c1ccccc1Cl)N1CCC2(C1)C(=O)N(CCc1ccccc1)c1ccccc12 (configuration not stated) | i
Cc1ccc(Cc2c(C)nc3c(-c4ccccc4)c(C)[nH]n3c2=O)cc1 | -20%
Cn1ccc(C(=O)NCc2nnc3n2C(C(=O)NCc2ccc(F)cc2)CC3)n1 (configuration not stated) | 17%
Cn1c(CCC(=O)NC2CCOCC2)nc2cc(S(=O)(=O)N3CCCC3)ccc21 | i
CN1CCC(O)(C(=O)N2C[C@@H](C(=O)O)[C@H](c3ccc(F)cc3)C2)CC1 | -4%
COc1ccc(-c2ccc(NS(=O)(=O)c3cccc(C)c3)cc2)nn1 | -21%
Cc1ccc(-c2nnc(Nc3ccc(Cl)cc3)c3ccccc23)cc1S(=O)(=O)NCC1CCCO1 (configuration not stated) | 33%
SMILES | Pf Dd2 growth
CC(=O)N1CCCC(C(=O)NCCc2csc(-c3ccncc3)n2)C1 (configuration not stated) | i
COCC[C@]1(O)CCN(C(=O)c2cc(-n3cccn3)ccc2Cl)C[C@H]1C | 8%
CCC1CCCCN1CCCNC(=O)c1ccc2c(c1)N(Cc1cccc(Cl)c1)C(=O)c1ccccc1S2(=O)=O (configuration not stated) | -6%
CN1CCN(CCCNC(=O)c2cnn(-c3ccccc3)c2C2CCN(C(=O)OC(C)(C)C)CC2)CC1 | i
COc1ncccc1Nc1cnc2ccc(N(C)C)nn12 | i
Cn1nc(OC(C)(C)C(=O)NCCc2ccccc2)c2cc(CN3CCCC3)ccc21 | -3%[44.1 µM]
O=C(Nc1ccc(C(F)(F)F)cc1)c1cc(S(=O)(=O)NC2CCCCCC2)ccc1F | 5.6µM*
COc1ccc2c(c1)c(=O)c(S(=O)(=O)c1ccccc1)cn2CC(=O)Nc1ccc2c(c1)OCO2 | -2%
CCc1ccc(Nc2ncnc3c2cnn3-c2cc(Cl)ccc2C)cc1 | 10µM*
Cc1noc(C)c1S(=O)(=O)N1CCC2(CC1)NCCc1c2[nH]c2ccccc12 | 5µM*
Cc1cc(Cn2cc3c4c(cccc42)[C@H](CC(C)C)N[C@H](C(=O)NCc2ccc(C)o2)C3)no1 | 13µM*
Cc1cc2c(SCC(=O)N3CCOCC(CO)C3)ncnc2s1 (configuration not stated) | -12%
O=C1CCN(S(=O)(=O)c2ccccc2)CCCN(C(=O)c2cc3ccccc3[nH]2)CCN1 | -26%
COc1ccc([C@@H](NC(=O)c2ccc(CSC)o2)C2CC(O)C2)cn1 (some centres not stated) | 3%
CC(C)(O)CCc1ccc(C(=O)N2CCN(c3ccncc3)CC2)cc1 | -2%
O=C1NCCCCCCN(C(=O)c2ccco2)[C@H]2C[C@H](c3nc(Cc4ccccc4)no3)C[C@@H]12 | 7.9µM*
COc1ccc(CCNC(=O)CN2C(=O)C(c3ccccc3)=NC2(C)C)cc1OC | 5%
CCc1ccc(NC(=O)CCc2c(C)nc3nc(-c4cc(OC)cc(OC)c4)nn3c2C)cc1 | i
CC(C)(C)n1nc(C2CCOCC2)nc1C1=NNC(=O)CC1 | 10%
COc1ccccc1-c1nnc2n1C(C(=O)NCc1ccc(F)cc1)CC2 (configuration not stated) | 4µM*
COCC(=O)N1CCCCCC1c1nnc(-c2ccccc2)o1 (configuration not stated) | -10%
O=C(NC1CCN(c2cc(-c3ccc(Cl)cc3)[nH]n2)C1)c1ccc(Br)o1 (configuration not stated) | 13µM*
COc1ccc(C2C(C(=O)Nc3ccc(C)cc3C)=C(C)Nc3nc(SC)nn32)cc1OC (configuration not stated) | 15%
COc1ccc(-c2ccc3c(c2)C(=O)N2CCN(C(=O)c4ccccc4)C[C@@H]2C(=O)N3)cc1 | 5µM*
O=C(Nc1ccccc1)N1CCn2c(nn(-c3ccc([N+](=O)[O-])cc3)c2=O)C1 | i
SMILES | Pf Dd2 growth
Cc1ccc(Cn2c(SCc3ccc(C(=O)N4CCCCCC4)cc3)nc3ccncc32)cc1 | 11µM*
COc1ccccc1-c1cccc(COc2ccc3c(cnn3CC[S+](C)(=O)[O-])c2)c1 | -29%[44.1 µM]
CCn1ccc(C(=O)N2CCC(Oc3ccccc3-c3nc(C)no3)C2)n1 (configuration not stated) | i
CN(C)C(=O)c1cccnc1OC1CCNCC1 | 19%
O=C(Nc1ccc(Oc2ccccc2)cc1)O[C@@H]1CO[C@H]2[C@@H]1OC[C@@H]2NC(=S)Nc1cccc2ccccc12 | 13µM*
COc1cccc(C(=O)NCC2(COc3ccccc3)C[C@@H](O)[C@@H](O)C2)c1 (some centres not stated) | i
Cc1ccc2c(c1)N1C(=O)OC[C@@H]1CCN(C(=O)CN(C)C)C2 | 10%[44.1 µM]
Cc1ccc(-n2nc(C(=O)N3CCN(c4ccccc4F)CC3)c(=O)n(C)c2=O)cc1 | 3%
Cc1cc(CN2CCC3(CC2)C(C(=O)O)CC(=O)N3C)on1 (configuration not stated) | 4%
Cn1nc(C(=O)N2CCN(c3ccccc3F)CC2)c2c1-c1ccccc1SC2 | 15%
CC[C@H]1CN2CC[C@H]1C[C@@H]2CNC(=O)CCC(=O)O | 2%[44.1 µM]
Cn1ccnc1CN1CCC2(CC1)OC(=O)N(Cc1cccnc1)C2(C)c1ccccc1 (configuration not stated) | i
COc1ccc(-c2[nH]nc3nc(-c4cc(OC)c(OC)c(OC)c4)cc(C(=O)O)c23)cc1 | -15%
CC(=O)Nc1ccc(NC(=O)CN2C(=O)NC3(CCOCC3)C2=O)cc1 | 67%
COc1ccc2cc(C(=O)N3CCN(C(=O)N4CC5CC(C4)[C@H]4CCCC(=O)N4C5)CC3)[nH]c2c1 (some centres not stated) | i
CCN1CCCC2(Cc3ccccc3CN(C(=O)c3ccccc3)C2)C1 (configuration not stated) | 10µM*
Cc1nn(-c2ccc(C(C)(C)C)cc2)c(C)c1[C@@H]1C=C[C@@H](NC(=O)CCCC(=O)O)C1 | i
O=C1c2c(nc(COc3cccc(Cl)c3)n2Cc2ccccc2)NCCN1CC1CC1 | -30%[44.1 µM]
COc1cccc(NC(=O)Cn2cc(C(=O)c3ccc(C)cc3)c(=O)c3cc(OC)ccc32)c1 | -19%
COc1cccc(C(=O)N2CCC(N3C(=O)CCC3C(=O)NCc3ccccc3)CC2)c1C (configuration not stated) | -5%
CC(C)CN1C(=O)c2ccccc2C(C(=O)Nc2ccccn2)C12CCCC2 (configuration not stated) | 14µM*
